Reference: the supplement of paper PMC3342239
Structures can show the parent of a compound that is named as a salt.

tested on: Saccharomyces cerevisiae; experiment: fraction of cells in G1 phase (DNA content, flow cytometry); higher = more cells with unreplicated DNA (G1 delay); conditions: temperature: 30 C; YPD; JTY2953 pdr5 snq2 (sensitized); drug added to: cultures diluted from stationary phase; 6-7 h
How it was run: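 For the G1 fraction, the Dean-Jett-Fox G1 peak area was divided by the sum of the G1 and G2/M areas. S. cerevisiae in YPD at 30°C received library drugs and was fixed 6–7 h later for sensitized JTY2953 (diluted 1∶200 from overnight, final 20 µg/ml), 6 h later for dividing JTY2953, or 4.33 h later for BY4741. Fixed cells were stained with SYTOX Green and 10,000 events recorded by flow cytometry.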

Row | SMILES | fraction of cells in G1 phase
1 | O=C(O)Cc1ccccc1Nc1c(Cl)cccc1Cl [Diclofenac, Na] (67.5321 µM) | 0.473
2 | C[C@@H](O[C@H]1OCCN(Cc2n[nH]c(=O)[nH]2)[C@H]1c1ccc(F)cc1)c1cc(C(F)(F)F)cc(C(F)(F)F)c1 [Aprepitant] (37.4225 µM) | 0.493
3 | CCN1CCC[C@H]1CNC(=O)c1c(O)c(Cl)cc(Cl)c1OC [Raclopride l-tartrate s(-)] (57.5963 µM) | 0.521
4 | C[C@H]1[C@H](OC(=O)CCC(=O)O)O[C@@H]2O[C@@]3(C)CC[C@H]4[C@H](C)CC[C@@H]1[C@@]24OO3 [Artesunate] (52.025 µM) | 0.556
5 | N=C(N)NC(=N)N1CCOCC1 [Moroxydine HCl] (96.3092 µM) | 0.496
6 | C=CCc1ccccc1OCC(O)CNC(C)C (stereo not drawn) [Alprenolol HCl] (80.2066 µM) | 0.52
7 | C[N+](C)(C)CCOC(=O)CCC(=O)OCC[N+](C)(C)C [Succinylcholine] (68.8691 µM) | 0.467
8 | CCCc1nc(C)c2c(=O)nc(-c3cc(S(=O)(=O)N4CCN(CC)CC4)ccc3OCC)[nH]n12 [Vardenafil] (40.9322 µM) | 0.511
9 | COC(=O)Nc1nc2cc(C(=O)c3ccccc3)ccc2[nH]1 [Mebendazol] (67.7277 µM) | 0.352
10 | CN1CCN(CC(=O)N2c3ccccc3C(=O)Nc3cccnc32)CC1 [Pirenzepine 2HCl] (56.9133 µM) | 0.534
11 | C[C@]12CC[C@@H]3c4ccc(O)cc4C[C@@H](CCCCCCCCC[S+]([O-])CCCC(F)(F)C(F)(F)F)[C@H]3[C@@H]1CC[C@@H]2O (stereo partly drawn) [Fulvestrant] (32.9606 µM) | 0.458
12 | CCOc1ccccc1OCCN[C@H](C)Cc1ccc(OC)c(S(N)(=O)=O)c1 [Tamsulosin HCl] (48.9571 µM) | 0.507
13 | O=C(NCC1CCCCN1)c1cc(OCC(F)(F)F)ccc1OCC(F)(F)F (stereo not drawn) [Flecainide] (42.1585 µM) | 0.509
14 | CN1CCN2c3ccccc3Cc3ccccc3C2C1 (stereo not drawn) [Mianserin hcl] (75.6505 µM) | 0.471
15 | CCOC(=O)[C@H](CCc1ccccc1)N[C@@H](C)C(=O)N1[C@H](C(=O)O)C[C@@H]2CCC[C@@H]21 [Ramipril] (48.0167 µM) | 0.482
16 | O=C(Nc1cccc2c(=O)cc(-c3nnn[nH]3)oc12)c1ccc(OCCCCc2ccccc2)cc1 [Pranlukast] (41.5355 µM) | 0.561
17 | CC12CC3CC(C)(C1)CC(N)(C3)C2 [Memantine HCl] (111.54 µM) | 0.532
18 | CC[C@H]1OC(=O)[C@H](C)[C@@H](O[C@H]2C[C@@](C)(OC)[C@@H](O)[C@H](C)O2)[C@H](C)[C@@H](O[C@@H]2O[C@H](C)C[C@H](N(C)C)[C@H]2O)[C@](C)(OC)C[C@@H](C)C(=O)[C@H](C)[C@@H](O)[C@]1(C)O [Clarithromycin] (26.7389 µM) | 0.489
19 | N[C@@H](Cc1cc(I)c(Oc2cc(I)c(O)c(I)c2)c(I)c1)C(=O)O (25.7441 µM) | 0.486

Row | SMILES | fraction of cells in G1 phase
20 | C[C@]12CCC(=O)C=C1CC[C@@H]1[C@@H]2[C@@H](O)C[C@@]2(C)[C@H]1CC[C@]2(O)C(=O)CO [Hydrocortisone] (55.1769 µM) | 0.483
21 | CN(C)c1ccc(O)c2c1C[C@H]1C[C@H]3[C@H](N(C)C)C(=O)C(C(N)=O)=C(O)[C@@]3(O)C(=O)C1=C2O [Minocycline HCl] (43.717 µM) | 0.51
22 | CN(C)CC/C=C1/c2ccccc2COc2ccc(CC(=O)O)cc21 [Olopatadine] (59.2729 µM) | 0.431
23 | C[C@H]1COc2c(C3(N)CC3)c(F)cc3c(=O)c(C(=O)O)cn1c23 [Pazufloxacin] (62.8324 µM) | 0.474
24 | CCCC(CCC)C(=O)O [Valproic acid] (138.681 µM) | 0.541
25 | CCCCc1ncc(/C=C(\Cc2cccs2)C(=O)O)n1Cc1ccc(C(=O)O)cc1 [Eprosartan] (47.1117 µM) | 0.493
26 | CC[N+](CC)(CC)CCOc1cccc(OCC[N+](CC)(CC)CC)c1OCC[N+](CC)(CC)CC [Gallamine triethiodide] (39.1519 µM) | 0.516
27 | CC(C)[N+]1(C)[C@@H]2CC[C@H]1CC(OC(=O)C(CO)c1ccccc1)C2 (stereo partly drawn) [Ipratropium Br] (60.1563 µM) | 0.508
28 | CC(=O)O[C@H]1C[C@@H]2CC[C@@H]3[C@H](CC[C@@]4(C)[C@H]3C[C@H]([N+]3(C)CCCCC3)[C@@H]4OC(C)=O)[C@@]2(C)C[C@@H]1N1CCCCC1 [Vecuronium Br] (35.8523 µM) | 0.478
29 | Clc1ccc2nsnc2c1NC1=NCCN1 [Tizanidine HCl] (78.8287 µM) | 0.504
30 | Nc1nc(Cl)nc2c1ncn2[C@@H]1O[C@H](CO)[C@@H](O)[C@@H]1F [Clofarabine] (65.8583 µM) | 0.465
31 | C#Cc1cccc(Nc2ncnc3cc(OCCOC)c(OCCOC)cc23)c1 [Erlotinib] (50.8329 µM) | 0.527
32 | CO[C@H]1C[C@H](O[C@H]2[C@H](C)[C@@H](O[C@@H]3O[C@H](C)C[C@H](N(C)C)[C@H]3OC(C)=O)[C@@H](C)C[C@@]3(CO3)C(=O)[C@H](C)[C@@H](OC(C)=O)[C@@H](C)[C@@H](C)OC(=O)[C@@H]2C)O[C@@H](C)[C@@H]1OC(C)=O [Troleandomycin] (24.5704 µM) | 0.489
33 | NC12CC3CC(CC(C3)C1)C2 [Amantadine HCl] (106.553 µM) | 0.505
34 | O=C(NC(Cc1cc(=O)[nH]c2ccccc12)C(=O)O)c1ccc(Cl)cc1 (stereo not drawn) [Rebamipide] (53.9381 µM) | 0.473
35 | CCN(Cc1ccncc1)C(=O)C(CO)c1ccccc1 (stereo not drawn) [Tropicamide] (70.3331 µM) | 0.521
36 | C[C@@H](O)[C@H]1C(=O)N2C(C(=O)O)=C(S[C@@H]3CN[C@H](C(=O)N(C)C)C3)[C@H](C)[C@H]12 [Meropenem] (52.1553 µM) | 0.495
37 | COC(=O)C1=C(C)NC(C)=C(C(=O)OCCN2CCN(C(c3ccccc3)c3ccccc3)CC2)C1c1cccc([N+](=O)[O-])c1 (stereo not drawn) [Manidipine] (32.7484 µM) | 0.554
38 | Clc1ccc2c(c1)CCc1cccnc1C2=C1CCNCC1 [Desloratadine] (64.3439 µM) | 0.5
